Reference: paper PMC4336329 (PLoS ONE, 2015)
Screen size: about 310,000 compounds; about 14,000 (4.5%) showed an effect of 50% or more. The effect is printed as a negative number. The list comes from a sample in which strong results are over-represented; it also holds similar structures and randomly drawn compounds.

target: human ether-à-go-go-related gene (hERG) potassium channel (human, UniProt Q12809); test: primary screen, population patch clamp on CHO cells stably expressing hERG; higher = less effect of the substance
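Also: peak tail current of the secondary pulse compared with the same well before compound.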

Sequence of human ether-à-go-go-related gene (hERG) potassium channel (Q12809 whole entry, looked up): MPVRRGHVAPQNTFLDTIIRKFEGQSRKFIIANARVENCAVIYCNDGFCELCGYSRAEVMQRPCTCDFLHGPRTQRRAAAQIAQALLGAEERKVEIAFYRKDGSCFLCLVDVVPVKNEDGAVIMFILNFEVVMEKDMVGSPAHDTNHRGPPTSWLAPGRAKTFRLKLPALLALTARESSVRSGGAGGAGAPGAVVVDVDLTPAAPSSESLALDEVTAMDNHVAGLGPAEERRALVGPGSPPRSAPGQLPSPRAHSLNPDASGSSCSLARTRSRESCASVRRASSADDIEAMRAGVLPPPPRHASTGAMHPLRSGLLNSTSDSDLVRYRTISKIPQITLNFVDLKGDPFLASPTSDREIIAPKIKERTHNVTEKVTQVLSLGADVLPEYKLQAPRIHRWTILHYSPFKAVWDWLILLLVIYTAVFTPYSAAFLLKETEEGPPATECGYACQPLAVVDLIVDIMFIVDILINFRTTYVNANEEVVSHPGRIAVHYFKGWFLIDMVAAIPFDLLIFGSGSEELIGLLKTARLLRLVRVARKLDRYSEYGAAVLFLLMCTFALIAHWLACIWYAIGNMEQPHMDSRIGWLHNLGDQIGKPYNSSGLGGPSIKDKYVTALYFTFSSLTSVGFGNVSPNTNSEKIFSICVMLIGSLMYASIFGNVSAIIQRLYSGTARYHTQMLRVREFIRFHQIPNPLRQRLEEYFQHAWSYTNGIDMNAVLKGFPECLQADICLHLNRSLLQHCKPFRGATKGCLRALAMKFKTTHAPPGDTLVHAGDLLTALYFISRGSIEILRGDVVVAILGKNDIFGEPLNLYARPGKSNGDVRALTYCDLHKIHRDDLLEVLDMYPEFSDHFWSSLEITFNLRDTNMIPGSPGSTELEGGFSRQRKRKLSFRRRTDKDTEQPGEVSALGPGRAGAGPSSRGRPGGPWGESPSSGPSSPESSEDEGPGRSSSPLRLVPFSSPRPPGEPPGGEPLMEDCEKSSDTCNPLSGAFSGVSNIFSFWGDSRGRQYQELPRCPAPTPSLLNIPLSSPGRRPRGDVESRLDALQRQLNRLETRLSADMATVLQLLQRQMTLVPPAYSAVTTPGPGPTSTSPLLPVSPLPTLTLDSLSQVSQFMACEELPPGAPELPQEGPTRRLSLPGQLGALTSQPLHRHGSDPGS

SMILES	hERG current change (%, negative = inhibition) at 10uM [%]
COc1ccc(C(=O)Nc2ccccc2C(=O)NC(C)C)cc1OC	-6.82
Cc1ccc(-c2csc(N(Cc3ccco3)C(=O)c3cccs3)n2)cc1	11.6
CC1CCCCC1NC(=O)c1ccc(S(=O)(=O)NCc2ccco2)cc1 (stereo not drawn)	7.19
COC(=O)CCCC(=O)N1CCC(CO)(CCc2ccccc2)CC1	-23.8
CCC(C)(C)NCC(=O)Nc1ccc(OC(F)(F)F)cc1	-32.7
COc1ccc(C(=O)NNC(=O)C(=O)N2CCCCC2)cc1OC	59.5
CN1CCN(c2ccc(NC(=O)c3ccc(C#N)cc3F)cc2Cl)CC1	-53.7
Cc1ccc(S(=O)(=O)N2CCOCC2)cc1C(=O)NCCCn1ccnc1	15.6
CCCc1cc(=O)oc2cc(C)cc(OCC(=O)NCc3ccccn3)c12	-33.7
CC[C@@H]1C(=O)OC[C@@H]1CC1=CN=C[NH+]1C.O=[N+]([O-])[O-]	15.7
Cc1ccc(NC(=O)N2CCC(NC(=O)C(C)(C)C)CC2)cc1	10.1
CC(=O)Nc1cccc(C(=O)Nc2ccc(S(=O)(=O)NC3=NCCCCC3)cc2)c1	17
CCn1c(-c2cc(-c3cc(OC)ccc3OC)nc3ccccc23)n[nH]c1=S	-10.3
COc1ccc(CNC(=O)c2noc(C(C)C)c2[N+](=O)[O-])cc1	3.4
O=C(COc1ccccc1F)NNC(=O)c1ccc(N2CCCCC2)c([N+](=O)[O-])c1	-36
Cc1ccc(C)c(N(C)S(=O)(=O)c2cccc3nsnc23)c1	-18.4
COc1ccc(-c2c(C)nc(N)nc2-c2ccc(OCc3ccc(C)cc3)cc2O)cc1OC	4.25
Cc1ccc(OCc2nnc(SCc3ccc(C#N)cc3)n2-c2ccc(C)cc2)cc1	-29.6
CC1CC(C)CN(C(=O)CCCn2c(=S)[nH]c3ccccc3c2=O)C1 (stereo not drawn)	-3.01
O=c1c2ccccc2[nH]c(=S)n1CCCN1CCN(c2ccccc2F)CC1	-2.57
CCS(=O)(=O)c1ncc(Cl)c(C(=O)Nc2ccc(S(=O)(=O)N3CCC(C)CC3)cc2)n1	14.9

SMILES	hERG current change (%, negative = inhibition) at 10uM [%]
COc1ccc(Cn2nnc3c(=O)[nH]c(C4CCCN(C(=O)c5ccccc5)C4)nc32)cc1 (stereo not drawn)	-22.5
Nc1c2c(nc3ccc(Br)cc13)N(C1CCCCC1)CC2.O=C(O)C(=O)O	-70.1
CNC(=O)C1CCN(S(=O)(=O)c2c(C)noc2/C=C/c2ccccc2F)CC1	11.4
CN(C)c1cccc(C(=O)NCc2ccc(Cl)cc2)c1	-8.25
CCOC(=O)c1cc(-c2cccnc2)nn1-c1ccccc1	9.52
CCOC(=O)c1ccc(S(=O)(=O)NNC(=O)COc2ccccc2C)cc1	27.5
CCCN(CC(=O)Nc1ccccc1C)C(=O)CC(NC(=O)c1ccccc1)c1ccccc1 (stereo not drawn)	-52.7
O=C(Nc1ccccc1N1CCCCC1)c1cccc(Cl)c1	13.5
O=C(c1ccc(F)cc1)N1CCN(c2ccc([N+](=O)[O-])cc2-n2cccc2)CC1	-65
CCCNc1c(NS(=O)(=O)c2c(F)c(F)c(F)c(F)c2F)c(=O)oc2ccccc12	-7.27
N#CC(Cc1ccc(OC(F)F)cc1)c1nc2ccccc2[nH]1 (stereo not drawn)	-70.1
Cc1ccc(NC(=O)[C@H](Cc2ccccc2)NC(=O)[C@@H]2Cc3ccccc3CN2)c(C)c1	-5.23
Oc1ccccc1/C=N/Nc1nccnc1Cl	-0.0796
Cc1oc(-c2cccs2)nc1CN1CCN(C(C)C)C(CCO)C1 (stereo not drawn)	4.95
COc1cc(-c2nc(CN3CCCCC3CCNC(C)=O)c(C)o2)ccc1F (stereo not drawn)	-66.6
O=C(Oc1ccc2ccccc2c1)C1CCC1	17
C=CCn1c(=N)c(C(=O)OCC)cc2c(=O)n3cccc(C)c3nc21	-72.9
CC(=O)Nc1ccc(S(=O)(=O)N2CCC(C(=O)c3ccc(F)cc3)CC2)cc1	-34.6
Cc1ccc(C(=O)N2CCN(S(=O)(=O)c3ccc(C)c([N+](=O)[O-])c3)C2)cc1	-42.7
CCN(CC)CCC(c1ccc2c(c1)OCO2)c1c(O)cc(OC)cc1OC (stereo not drawn)	-73.4
O=C(NCc1ccc(F)cc1)C1CCN(C(=O)NCc2ccccc2)CC1	6.31

SMILES	hERG current change (%, negative = inhibition) at 10uM [%]
CCOC(=O)N1CCN(c2c(NCc3ccc(Cl)cc3)c(=O)c2=O)CC1	-17
COc1ccc(N=C2SC(C(=O)N3CCN(c4ccccc4)CC3)CC(=O)N2C)cc1 (stereo not drawn)	-13
CCN(c1ccccc1)S(=O)(=O)c1ccc2ccccc2c1	-3.29
O=C(CSc1nnc(-c2ccccc2)n1-c1ccc(Cl)cc1)N/N=C/c1ccco1	-55
COc1ccc(-n2cc(CNCC3CC(=O)N(C4CC4)C3)c(-c3ccccc3Cl)n2)cc1 (stereo not drawn)	-13.4
CCCNC(=O)OC[C@H]1O[C@H](CCO/N=C/C[C@@H]2C=C[C@H](OC(C)=O)[C@@H](COC(C)=O)O2)C=C[C@@H]1Oc1ccc(OC)cc1	-59.7
CCCCCC(C)NC(=O)c1cc(S(=O)(=O)N2CCCCC2)ccc1N1CCOCC1 (stereo not drawn)	-70.9
O=S(=O)(NCC(c1cccnc1)N1CCOCC1)c1cccs1 (stereo not drawn)	-10.9
CC(=O)c1cccc(CN2CCC(CO)(CCOc3ccccc3)CC2)c1	-41.5
Cc1ccc(C(=O)c2cc([N+](=O)[O-])ccc2N2CCOCC2)cc1C	-17
COc1cc(OC)cc(C(=O)NC2CCCN(Cc3ccc(Cl)cc3)C2)c1 (stereo not drawn)	-37.1
COc1ccc(OC)c(C(=O)NC(CC(N)=O)c2ccc(NCCN3CCCC3)c([N+](=O)[O-])c2)c1 (stereo not drawn)	8.75
COc1ccc(OC)c(S(=O)(=O)N(C)CC(=O)N2CCN(c3ccccc3F)CC2)c1	-6.63
Cc1cc(C)c(C)c(S(=O)(=O)NCc2ccc(C(=O)N3CCOCC3)cc2)c1C	-4.97
CC(=O)c1cccc(NC(=O)N2CCC(c3ccc(C)cc3)C2)c1 (stereo not drawn)	-13.8
Cc1cc(C(=O)COC(=O)C(C)NC(N)=O)c(C)n1Cc1ccco1 (stereo not drawn)	10.5
Cc1ccc2c(c1)nnn2C1CCN(C(=O)C2CCCCC2)CC1	-31.3
CCC(C)(NC(=O)Cc1c[nH]c2ccccc12)C(=O)NC1CCCCC1 (stereo not drawn)	2.32
c1ccc(N2CCN(Cc3ccnc4ccccc34)CC2)cc1	-0.764
CNC(=O)N1c2ccccc2NC(=O)CC1C (stereo not drawn)	9.32
COc1ccccc1CN1Cc2cccc3c2[C@@H](CC1=O)[C@H](O)[C@H](O)C3	4.43

SMILES	hERG current change (%, negative = inhibition) at 10uM [%]
Cc1ccc2[nH]c3c(=O)n(CC(=O)NCCCN4CCN(c5ccc(F)cc5)CC4)ncc3c2c1	14.8
Cc1c(C#N)c(NC(=O)CCl)n(Cc2ccc(F)cc2)c1C	12.8
COc1ccc(C2CC(c3cccs3)=NN2C(=O)CSc2nc(=O)n3cc(C)ccc3n2)cc1 (stereo not drawn)	-64.8
O=[N+]([O-])c1ccc(Cc2ccccn2)c([N+](=O)[O-])c1	-50.2
CC(=O)NC1CC2CCCC(C1)N2CC(=O)N1CCCc2ccccc21 (stereo not drawn)	-7.15
CCCCn1c(N)c(N(C)C(=O)c2ccc(-n3cccn3)cc2)c(=O)[nH]c1=O	0.138
CCOC(=O)N1CCN(CC(O)COCc2ccccc2)CC1.Cl (stereo not drawn)	-4.06
Cc1ccc(C(=O)CSc2nc(N)cc(=O)[nH]2)cc1	2.68
COCCCn1cc(C(=O)c2cc(OC)ccc2OCC(=O)Nc2cc(C)on2)cc(C#N)c1=O	-53
O=C(/C=C/c1ccc(Cl)c([N+](=O)[O-])c1)c1cccnc1	-6.3
COc1ccccc1-n1cnc2cc(NS(=O)(=O)c3ccccc3)ccc21	-57.5
CC(NC(=O)CSc1nc2ccc(N)cc2s1)c1ccccc1 (stereo not drawn)	32
Cc1cc(OCC(=O)NCc2ccccn2)c2c(C)cc(=O)oc2c1	-7.15
COc1ccc(-c2cc(C(=O)N3CCCCCC3)no2)cc1OC	7.06
O=C(NC(=S)Nc1ccc2cn[nH]c2c1)c1ccccc1	-2.32
COc1ccc(Nc2nc(NCCO)nc(N3CCCC3)n2)cc1	-38.3
Nc1c(C(=O)NCc2ccco2)nnn1-c1ccccc1	2.52
Cc1nn(C)c(C)c1S(=O)(=O)N(CC(=O)NCCCN1CCC(C)CC1)c1ccc(C(C)C)cc1	-64.7
CC(=O)Nc1sc2c(c1CN1CCCC1)CCCC2	7.34
Cc1cc(N2CCOCC2)nc2ccc(Cl)cc12	9.25
O=[n+]1c2c(n([O-])c3cc(F)c(F)cc31)CCCC2	10.2
